# Measured values published in PubChem BioAssay AID651814 (National Center for Advancing Translational Sciences (NCATS), 2012).
# Hit rate of the full screen: of about 2,100 compounds, about 590 (28%) were called active. Another 42% or so got no clear call; they are omitted. Calls come from the whole dose curve; as a rule, active = well fitted inhibition curve with a large enough effect; inconclusive = small, poorly fitted or top-dose-only effect; inactive = flat fitted curve, though single readings scatter. This is one part of the list.
# Biological target: DNA dC->dU-editing enzyme APOBEC-3F (Homo sapiens) (UniProt Q8IUX4)
# Sequence (Q8IUX4 whole entry, looked up): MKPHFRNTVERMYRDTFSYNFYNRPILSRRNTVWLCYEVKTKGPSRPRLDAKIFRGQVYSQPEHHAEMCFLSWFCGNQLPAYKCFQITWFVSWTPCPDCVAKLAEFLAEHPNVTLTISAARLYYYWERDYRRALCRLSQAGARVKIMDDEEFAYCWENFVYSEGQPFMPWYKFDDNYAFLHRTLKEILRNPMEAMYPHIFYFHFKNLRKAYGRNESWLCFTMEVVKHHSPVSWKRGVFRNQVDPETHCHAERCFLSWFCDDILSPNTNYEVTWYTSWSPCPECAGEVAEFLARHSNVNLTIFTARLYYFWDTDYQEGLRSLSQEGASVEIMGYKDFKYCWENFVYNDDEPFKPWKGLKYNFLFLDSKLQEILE
# Assay: qHTS for inhibitors of Vif-A3F interactions: Cherry picks; note: nearly all actives have a fitted effect of over 70% in size;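 for max response: % of control where 0% means no effect; active compounds raise eYFP fluorescence by blocking Vif-driven A3F loss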
# Conditions: HeLa A3F-eYFP + Vif (tagged APOBEC3F with the HIV-1 protein that degrades it), eYFP fluorescence, 24 h
# How it was run: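 Read-out: yellow fluorescence (ex 488 nm, em 500-530 nm) by laser-scanning cytometer after 24 h compound exposure, several concentrations, at 37 deg C. Cells: HeLa line stably co-expressing Vif and C-terminally eYFP-tagged A3F; MG132 served as positive control.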
# Potency is the fitted concentration of half-maximal effect.
Compound,max response,Potency
CN(C)c1ccc(/C=C/c2ccnc3ccc(Br)cc23)cc1,,3.66 µM (active)
CCCn1c(C2CCCN2c2nc(-c3cccc(Br)c3)cs2)nc2ccccc21 (stereo unspecified),2.76% (inactive),
COc1ccc(C(=O)Nc2cccc(/C=C/c3nc4ccccc4c(=O)[nH]3)c2)cc1,,12.5 µM (active)
Cc1ccc(C(=O)CCC(=O)OCC(=O)Nc2ccccc2SCC#N)cc1,-8.08% (inactive),
CC[n+]1c(/C=C/N(C)c2ccccc2)oc2ccc(F)cc21,,11.2 µM (active)
CC1(C)Cc2c(sc3ncnc(NNC(=S)NCc4ccccc4)c23)CO1,-20.8% (inactive),
CSc1cccc(NC(=O)c2cc3c(COC(C)=O)cnc(C)c3oc2=O)c1,-5.04% (inactive),
Oc1ccc(-c2nc(-c3ccc(O)c(O)c3)cs2)cc1,,4.44 µM (active)
CN(C)c1ccc(/C=C/C(=O)c2c(O)c3ccccc3oc2=O)cc1,,1.46 µM (active)
C[n+]1ccc(/C=C/c2c[nH]c3ccc(F)cc23)cc1,,16.4 µM (active)
O=C(Nc1nc(-c2ccccn2)cs1)C1CCCC1,-4.77% (inactive),
Cc1nc2c3cc(F)ccc3n(Cc3ccccc3F)c2s1,,14 µM (active)
N#Cc1c(-c2ccccc2F)cc(C2CC2)nc1SCC(=O)c1cccs1,,17.7 µM (active)
Cc1ccc(C(=O)Nc2sc(Cc3ccc4c(c3)OCO4)c(C)c2C(N)=O)cc1,,6.51 µM (active)
COc1cc(/C=C2/SC(=S)N(CCC(=O)Nc3ccccc3)C2=O)cc(OC)c1OC,,18.4 µM (active)
Cc1ccc(S(=O)(=O)N2CCCCC2CCNC(=O)C(=O)NCc2ccco2)cc1 (stereo unspecified),-26.1% (inactive),
Cc1ccc(NC2=C(Cl)C(=O)N(C3CCCCC3)C2=O)cc1,-3.54% (inactive),
CC(/C=C/c1ccc(N(C)C)cc1)=N\N=C(/N)SC1CC(=O)N(c2ccc(C(=O)O)cc2)C1=O (stereo unspecified),-20.3% (inactive),
Cc1c(Cl)cccc1-c1ccc(/C=C(\C#N)c2nc3ccccc3[nH]2)o1,,20.6 µM (active)
Cc1ccc(NC(=O)C(=Cc2ccc(C(=O)O)cc2)C(=O)Nc2ccc(C)cc2C)c(C)c1,,5.59 µM (active)
CCOC(=O)/C=c1/s/c(=C\c2c(OC)ccc3ccccc23)c(=O)n1CC(=O)NCC1CCCO1 (stereo unspecified),,11.2 µM (active)
CC[n+]1c(/C=C/Nc2ccccc2)oc2ccccc21,,7.31 µM (active)
N#CCC(=O)N/N=C/c1ccc(N2N=C(c3ccccc3)CC2c2ccccc2)cc1 (stereo unspecified),,18.4 µM (active)
CCN(CC)c1ccc2cc(-c3nc(-c4cccs4)no3)c(=O)oc2c1,,2.06 µM (active)
Cc1cccc2cc3c(N)c(C(=O)N4CCc5ccccc54)sc3nc12,,6.51 µM (active)
COc1ccc(-c2nc3cnccn3c2NC2CCCCC2)cc1-c1cccc(Cl)c1,-28.6% (inactive),
